Consider seven compounds from PubChem BioAssay (NCI).

Experiment [1] is described as follows: NCI Yeast Anticancer Drug Screen. Data for the rad50 strain (AID 155).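 Also: 0% = growth of vehicle-only cultures of the same strain.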 Particulars: S. cerevisiae rad50 strain growth inhibition, stronger effect = higher value. The procedure, abridged:
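A DNA repair-deficient yeast mutant serves as the test organism; compound-induced growth inhibition is calculated against vehicle-treated cells.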

Experiment [2] in a line: NCI Yeast Anticancer Drug Screen. Data for the mec2-1 strain (AID 157). The note with it: S. cerevisiae mec2-1 strain, stronger effect = higher value. The procedure, abridged:
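Mutant yeast (mec2-1) grown with compound; growth inhibition relative to vehicle control reported.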

Experiment [3] can be described thus: NCI Yeast Anticancer Drug Screen. Data for the sgs1 mgt1 strain (AID 161).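 Also: 0% = growth of cultures given vehicle only.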 The note with it: S. cerevisiae sgs1 mgt1 strain, stronger effect = higher value. The procedure, abridged: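 Yeast cells carrying a defined DNA-repair defect were exposed to test compounds. Growth inhibition was measured relative to vehicle-treated controls.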
Experiment [4] is described as follows: NCI Yeast Anticancer Drug Screen. Data for the cln2 rad14 strain (AID 165).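 Also: 0% = growth equal to vehicle treated cultures.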 The note with it: S. cerevisiae cln2 rad14 strain, stronger effect = higher value. The procedure, abridged: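 Readout is yeast growth inhibition versus vehicle-treated controls, using a strain with cln2 and rad14 alterations exposed to compound.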
Experiment [5] can be described thus: NCI Yeast Anticancer Drug Screen. Data for the bub3 strain (AID 167). The note with it: S. cerevisiae bub3 mutant strain, stronger effect = higher value. The procedure, abridged: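 Inhibition values come from growth of compound-treated mutant yeast normalised to vehicle-treated controls.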
Experiment [6] can be described thus: NCI Yeast Anticancer Drug Screen. Data for the mlh1 rad18 strain (AID 175). Particulars: S. cerevisiae mlh1 rad18 strain growth inhibition, stronger effect = higher value. The procedure, abridged:
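Genetically defined yeast (DNA repair-deficient) exposed to compounds; growth inhibition determined relative to vehicle.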

[7] abbreviates: at 5.0 µM (retest, dose inferred, filed as 0.5).
The mark [8] stands for this setting: at 50.0 µM (retest, dose inferred, filed as 5.0).

Several values for one entry are separate records, joined by “and”; a condition that tells them apart may be missing. Identical values can stand only once. The panel holds about 79,000 compounds, 15% with a hit somewhere; the sample as a whole holds those more often. A structure can be active in one record and inactive in another. Activity calls are given as the source filed them. Rule as the data show it: active = growth inhibition above about 70%; inactive = the rest.

`O=C(c1ccco1)N(C(=S)N1CCN(c2ccccn2)CC1)C1CCCCC1`: the growth inhibition in experiment [1] (setting [7]) was 5% (inactive); in experiment [1] (setting [8]), 46% (inactive); in experiment [1] (at 50.0 µM), 73.3% (active); in experiment [2] (setting [7]) it was -7% (inactive); in experiment [2] (setting [8]), 49% (inactive); in experiment [2] (at 50.0 µM) it was 86.7% (active). For the same compound, the growth inhibition in experiment [3] (setting [7]) was 0% (inactive); in experiment [3] (setting [8]), 76% (active); in experiment [3] (at 50.0 µM), 84.3% (active); in experiment [4] (setting [7]), 30% (inactive); in experiment [4] (setting [8]) it was 60% (inactive); in experiment [4] (at 50.0 µM), 71.8% (active). In addition, the growth inhibition is 0% (inactive) in experiment [5] (setting [7]); 40% (inactive) in experiment [5] (setting [8]); 79% (active) in experiment [5] (at 50.0 µM); -14% (inactive) in experiment [6] (setting [7]); 80% (active) in experiment [6] (setting [8]); 79.3% (active) in experiment [6] (at 50.0 µM).
`CCCCCCCCCCCCCCCCCC(=O)OC(Cc1ccccc1)C(=O)O` (stereo unspecified): the growth inhibition in experiment [1] (setting [7]) is 1% (inactive); in experiment [1] (setting [8]), -2% (inactive); in experiment [1] (at 50.0 µM), 33.9% (inactive); in experiment [2] (setting [7]), 1% (inactive); in experiment [2] (setting [8]) it was 2% (inactive); in experiment [2] (at 50.0 µM), 18% (inactive). Also, the growth inhibition in experiment [3] (setting [7]) was 1% (inactive); in experiment [3] (setting [8]), -15% (inactive); in experiment [3] (at 50.0 µM) it was 15.7% (inactive); in experiment [4] (setting [7]) it was 2% (inactive); in experiment [4] (setting [8]) it was -9% (inactive); in experiment [4] (at 50.0 µM), 26.2% (inactive). In addition, the growth inhibition in experiment [5] (setting [7]) is 1% (inactive); in experiment [5] (setting [8]), 2% (inactive); in experiment [5] (at 50.0 µM), 35.7% (inactive); in experiment [6] (setting [7]), 0% (inactive); in experiment [6] (setting [8]), -1% (inactive); in experiment [6] (at 50.0 µM), 32.9% (inactive).
For `Cc1cc([N+](=O)[O-])c(C)c2c1[nH]c1ccc(O)cc12`, the growth inhibition in experiment [1] (setting [7]) was 52% (inactive); in experiment [1] (setting [8]), 93% (active); in experiment [1] (at 50.0 µM), 87% (active); in experiment [2] (setting [7]), 46% (inactive); in experiment [2] (setting [8]), 94% (active); in experiment [2] (at 50.0 µM), 88.8% (active). In addition, the growth inhibition in experiment [3] (setting [7]) was 23% (inactive); in experiment [3] (setting [8]), 94% (active); in experiment [3] (at 50.0 µM) it was 88.2% (active); in experiment [4] (setting [7]), 50% (inactive); in experiment [4] (setting [8]), 96% (active); in experiment [4] (at 50.0 µM), 85.5% (active). Besides, the growth inhibition was 78% (active) in experiment [5] (setting [7]); 96% (active) in experiment [5] (setting [8]); 88.8% (active) in experiment [5] (at 50.0 µM); 73% (active) in experiment [6] (setting [7]); 95% (active) in experiment [6] (setting [8]); 82.7% (active) in experiment [6] (at 50.0 µM).
As to `CC(=O)NC1C(O)OC(CO)C(OC2OC(CO)C(O)C(O)C2NC(=O)NCCCCCCNC(=O)n2cc(F)c(=O)[nH]c2=O)C1O` (stereo unspecified), the growth inhibition in experiment [1] (setting [7]) was 3% (inactive) and 85% (active); in experiment [1] (setting [8]), 58% (inactive) and 98% (active); in experiment [1] (at 50.0 µM), 43.1% (inactive) and 91.9% (active); in experiment [2] (setting [7]), -5% (inactive) and 78% (active); in experiment [2] (setting [8]), 70% (active) and 99% (active); in experiment [2] (at 50.0 µM) it was 72.2% (active) and 93.5% (active). Further, the growth inhibition in experiment [3] (setting [7]) was 7% (inactive) and 93% (active); in experiment [3] (setting [8]) it was 81% (active) and 98% (active); in experiment [3] (at 50.0 µM) it was 78.8% (active) and 88.5% (active); in experiment [4] (setting [7]) it was 8% (inactive) and 52% (inactive); in experiment [4] (setting [8]), 20% (inactive) and 98% (active); in experiment [4] (at 50.0 µM), 24.8% (inactive) and 63.7% (inactive). Also, the growth inhibition in experiment [5] (setting [7]) is 5% (inactive) and 46% (inactive); in experiment [5] (setting [8]), 19% (inactive) and 99% (active); in experiment [5] (at 50.0 µM), 25.2% (inactive) and 75.5% (active); in experiment [6] (setting [7]) it was 4% (inactive) and 87% (active); in experiment [6] (setting [8]) it was 48% (inactive) and 98% (active); in experiment [6] (at 50.0 µM) it was 37% (inactive) and 86.8% (active).
As to `CC1(C)N(OC2CCCCO2)C(c2ccccc2)C(c2ccccc2)=[N+]1[O-]` (stereo unspecified), the growth inhibition in experiment [1] (setting [7]) was 18% (inactive); in experiment [1] (setting [8]), 24% (inactive); in experiment [1] (at 50.0 µM), 34% (inactive); in experiment [2] (setting [7]) it was 12% (inactive); in experiment [2] (setting [8]) it was 21% (inactive); in experiment [2] (at 50.0 µM) it was 3.05% (inactive). In addition, the growth inhibition was 18% (inactive) in experiment [3] (setting [7]); 18% (inactive) in experiment [3] (setting [8]); -13.7% (inactive) in experiment [3] (at 50.0 µM); 17% (inactive) in experiment [4] (setting [7]); 27% (inactive) in experiment [4] (setting [8]); 7.4% (inactive) in experiment [4] (at 50.0 µM). The growth inhibition in experiment [5] (setting [7]) is 19% (inactive); in experiment [5] (setting [8]), 25% (inactive); in experiment [5] (at 50.0 µM), -23% (inactive); in experiment [6] (setting [7]), 21% (inactive); in experiment [6] (setting [8]), 24% (inactive); in experiment [6] (at 50.0 µM), -6.55% (inactive).
With `c1ccc2c(c1)[nH]c1c(N3CCOCC3)nnc(N3CCOCC3)c12`, the growth inhibition was 2% (inactive) in experiment [1] (setting [7]); 1% (inactive) in experiment [1] (setting [8]); 35.5% (inactive) in experiment [1] (at 50.0 µM); -5% (inactive) in experiment [2] (setting [7]); 3% (inactive) in experiment [2] (setting [8]); 44% (inactive) in experiment [2] (at 50.0 µM). In addition, the growth inhibition in experiment [3] (setting [7]) is -2% (inactive); in experiment [3] (setting [8]), 0% (inactive); in experiment [3] (at 50.0 µM), 77.8% (active); in experiment [4] (setting [7]), -2% (inactive); in experiment [4] (setting [8]), -5% (inactive); in experiment [4] (at 50.0 µM), 35.3% (inactive). Moreover, the growth inhibition was 0% (inactive) in experiment [5] (setting [7]); -1% (inactive) in experiment [5] (setting [8]); 47.1% (inactive) in experiment [5] (at 50.0 µM); -6% (inactive) in experiment [6] (setting [7]); -6% (inactive) in experiment [6] (setting [8]); 83% (active) in experiment [6] (at 50.0 µM).
Turning to `CC(=O)OC1CCC2(C)C(CCC3C4CCC(OC(C)=O)C4(C)CCC32)O1` (stereo unspecified), the growth inhibition in experiment [1] (setting [7]) was -3% (inactive); in experiment [1] (setting [8]) it was 79% (active); in experiment [1] (at 50.0 µM) it was 36.2% (inactive); in experiment [2] (setting [7]), 5% (inactive); in experiment [2] (setting [8]) it was 95% (active); in experiment [2] (at 50.0 µM) it was 15.1% (inactive). In addition, the growth inhibition is -23% (inactive) in experiment [3] (setting [7]); 70% (active) in experiment [3] (setting [8]); 43.6% (inactive) in experiment [3] (at 50.0 µM); -6% (inactive) in experiment [4] (setting [7]); 41% (inactive) in experiment [4] (setting [8]); 15% (inactive) in experiment [4] (at 50.0 µM). The growth inhibition in experiment [5] (setting [7]) was -2% (inactive); in experiment [5] (setting [8]) it was 66% (inactive); in experiment [5] (at 50.0 µM), 11.3% (inactive); in experiment [6] (setting [7]), 6% (inactive); in experiment [6] (setting [8]) it was 93% (active); in experiment [6] (at 50.0 µM), 24.4% (inactive).
